Holding throughout (assay): NCI-60 one-dose screen, 48 h (100 = growth as untreated, 0 = no growth, -100 = all killed)
One experiment relates to NCI-H23 lung. To be noted: 10 µM unless noted.
The next experiment has as its system HOP-62 NSCLC. To be noted: 10 µM unless noted.
The next experiment concerns NCI-H460 lung. To be noted: 10 µM unless noted.
For a further experiment, the system named is HOP-92 NSCLC. To be noted: 10 µM.
The next experiment has as its system NCI-H522 lung. The settings on record: 10 µM.
In a further experiment the test system is A549/ATCC NSCLC. To be noted: 10 µM unless noted.
The next experiment has as its system 786-0 renal. To be noted: 10 µM unless noted.
The test system of a further experiment is COLO 205 colon. The settings on record: 10 µM unless noted.
The subject of another experiment is NCI-H322M lung. To be noted: 10 µM unless noted.

Each structure is given as a SMILES string. Several values for one entry are separate records, joined by “and”; a condition that tells them apart may be missing. Equal entries are not always repeated. The panel holds about 83,000 compounds, 20% with a hit somewhere; the sample as a whole holds those more often.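 Assay: single dose, 48 h. Readout: percent growth (0 = no net growth; negative = cell death). Active: <10.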 Activity calls are given as the source filed them.

13 compounds from PubChem BioAssay (NCI) can be followed below.

Regarding `CCCCNc1ccc(Nc2ccccc2)cc1`, the growth with NCI-H23 lung was 41.7% (inactive); in the experiment on HOP-62 NSCLC, 106% (inactive); in the experiment with NCI-H460 lung, 76.7% (inactive); in the experiment on HOP-92 NSCLC it was 63.7% (inactive); in the experiment with NCI-H522 lung it was 31.2% (inactive); in the experiment with A549/ATCC NSCLC, 70.1% (inactive). Further, the growth is 92.9% (inactive) with 786-0 renal and 85% (inactive) with COLO 205 colon.

With `COc1cc(C(O)C2C(=O)OCC2C2(c3ccc4c(c3)OCO4)SCCCS2)cc(OC)c1OC` (stereo not given), the growth was 93.8% (inactive) in the experiment on NCI-H23 lung; 101% (inactive) in the experiment with HOP-62 NSCLC; 107% (inactive) in the experiment on NCI-H460 lung; 77.8% (inactive) in the experiment with HOP-92 NSCLC; 86.5% (inactive) in the experiment with NCI-H522 lung; 97.1% (inactive) in the experiment with A549/ATCC NSCLC. The growth with 786-0 renal is 103% (inactive); in the experiment on COLO 205 colon it was 94.2% (inactive).

Consider `CN(C)CC1CCCCCC(CN(C)C)C1=O` (stereo not given), for which the growth in the experiment with NCI-H23 lung was 97.2% (inactive); in the experiment on NCI-H322M lung, 116% (inactive); in the experiment with HOP-62 NSCLC, 113% (inactive); in the experiment on NCI-H460 lung, 106% (inactive); with HOP-92 NSCLC, 73.2% (inactive); with NCI-H522 lung, -42.8% (active). Moreover, the growth was 106% (inactive) in the experiment on A549/ATCC NSCLC, 89.6% (inactive) in the experiment on 786-0 renal and -80.9% (active) in the experiment on COLO 205 colon.

Turning to `COc1ccc2cc1Oc1ccc(cc1)C[C@H]1c3cc(c(OC)cc3CCN1C)Oc1c(OC)c(OC)cc3c1[C@H](C2)N(C)CC3`, the growth in the experiment on NCI-H23 lung is 92.7% (inactive); in the experiment with NCI-H322M lung, 52.6% (inactive); with HOP-62 NSCLC, 17.7% (inactive); with NCI-H460 lung, 44.9% (inactive); with NCI-H522 lung, 1.42% (active); in the experiment with A549/ATCC NSCLC, 39.6% (inactive). Also, the growth was 46.3% (inactive) with 786-0 renal and 44.8% (inactive) in the experiment with COLO 205 colon.

As to `CC1CCC2(OC1)OC1CC3C4CC=C5CC(O)CCC5(C)C4CCC3(C)C1C2C` (stereo not given), the growth with NCI-H23 lung was 104% (inactive); in the experiment on HOP-62 NSCLC it was 66.6% (inactive); with NCI-H460 lung, 103% (inactive); in the experiment on HOP-92 NSCLC, 26.6% (inactive); with NCI-H522 lung, 103% (inactive); with A549/ATCC NSCLC it was 27.3% (inactive). In addition, the growth in the experiment with COLO 205 colon is 111% (inactive).

In the case of `Brc1ccc(SSc2ccc(Br)cc2)cc1`, the growth in the experiment on NCI-H23 lung was 72.5% (inactive); in the experiment with HOP-62 NSCLC it was 75.3% (inactive); in the experiment with NCI-H460 lung it was 68.1% (inactive); with HOP-92 NSCLC, 98.4% (inactive); in the experiment on NCI-H522 lung, 85.2% (inactive); in the experiment on A549/ATCC NSCLC, 66.7% (inactive). For the same compound, the values for the growth in the experiment on 786-0 renal and in the experiment on COLO 205 colon were 59% (inactive) and 90.6% (inactive), respectively.

Turning to `N#CC(C#N)N=Nc1ccc(Cl)cc1`, the growth in the experiment with NCI-H23 lung was 36.5% (inactive); with HOP-62 NSCLC, 84.9% (inactive); with NCI-H460 lung it was 91% (inactive); in the experiment with HOP-92 NSCLC it was -15.1% (active); in the experiment on NCI-H522 lung it was -12.4% (active); in the experiment with A549/ATCC NSCLC it was 105% (inactive). Besides, the growth is 59% (inactive) with 786-0 renal and -33.9% (active) in the experiment on COLO 205 colon.

In the case of `NC(Cc1c[nH]c2ccccc12)C(=O)O` (stereo not given), the growth in the experiment with NCI-H23 lung was 106% (inactive) and 108% (inactive); in the experiment with HOP-62 NSCLC it was 64.3% (inactive) and 96.3% (inactive); in the experiment on NCI-H460 lung, 105% (inactive) and 101% (inactive); with HOP-92 NSCLC it was 75.5% (inactive); in the experiment with NCI-H522 lung it was 86% (inactive) and 93.1% (inactive); with A549/ATCC NSCLC it was 113% (inactive) and 97.8% (inactive). The growth is 69.5% (inactive) and 99.7% (inactive) in the experiment on 786-0 renal; 117% (inactive) and 103% (inactive) with COLO 205 colon.

Turning to `O=c1[nH]cnc2c1ncn2C1OC(CO)C(O)C1O` (stereo not given), the growth in the experiment with NCI-H23 lung is 116% (inactive) and 104% (inactive) and 109% (inactive); in the experiment on NCI-H322M lung, 112% (inactive) and 137% (inactive) and 102% (inactive); in the experiment on HOP-62 NSCLC it was 104% (inactive) and 110% (inactive) and 96.5% (inactive); in the experiment with NCI-H460 lung, 109% (inactive) and 122% (inactive) and 106% (inactive); in the experiment with HOP-92 NSCLC, 84.1% (inactive) and 79.4% (inactive) and 115% (inactive); with NCI-H522 lung, 107% (inactive) and 100% (inactive) and 93.2% (inactive). Moreover, the growth in the experiment on A549/ATCC NSCLC was 112% (inactive) and 102% (inactive) and 107% (inactive); in the experiment on 786-0 renal, 106% (inactive) and 111% (inactive) and 107% (inactive); in the experiment with COLO 205 colon it was 114% (inactive) and 118% (inactive) and 113% (inactive).

In the case of `Cl`, the growth with NCI-H23 lung is 97.5% (inactive); with NCI-H460 lung, 107% (inactive); in the experiment on A549/ATCC NSCLC, 103% (inactive); in the experiment on 786-0 renal, 104% (inactive); with COLO 205 colon it was 115% (inactive).

`c1ccc(CNCCNCc2ccccc2)cc1`: the growth in the experiment on NCI-H23 lung was 117% (inactive); with NCI-H322M lung, 106% (inactive); with HOP-62 NSCLC, 98.8% (inactive); with NCI-H460 lung it was 104% (inactive); in the experiment on HOP-92 NSCLC, 80.6% (inactive); in the experiment with NCI-H522 lung, 106% (inactive). Besides, the growth is 101% (inactive) in the experiment with A549/ATCC NSCLC, 107% (inactive) in the experiment with 786-0 renal and 109% (inactive) in the experiment on COLO 205 colon.

Consider `O=C(Cc1ccccc1)c1ccc(O)c(Cl)c1`, for which the growth in the experiment with NCI-H23 lung was 24% (inactive); in the experiment with NCI-H322M lung it was 80% (inactive); with HOP-62 NSCLC, 70.4% (inactive); in the experiment on NCI-H460 lung, 32.3% (inactive); in the experiment on HOP-92 NSCLC, 57.6% (inactive); in the experiment with NCI-H522 lung it was 10.3% (inactive). Besides, the growth in the experiment with A549/ATCC NSCLC is 96.4% (inactive); in the experiment with 786-0 renal it was 26.8% (inactive); in the experiment with COLO 205 colon it was 55.4% (inactive).

As to `O=C1c2c(O)ccc(O)c2C(=O)c2c(NCCNCCO)ccc(NCCNCCO)c21`, the growth in the experiment on NCI-H23 lung is -59% (active) and -79.5% (active); in the experiment on NCI-H322M lung, -29.2% (active) and -9.24% (active); with HOP-62 NSCLC it was -53.4% (active) and -65.5% (active); in the experiment with NCI-H460 lung, -57% (active) and -52.8% (active); with HOP-92 NSCLC it was -56.9% (active); with NCI-H522 lung, -91.7% (active) and -66.8% (active). The growth is -51.4% (active) and -77.6% (active) with A549/ATCC NSCLC; -15.8% (active) and -50.5% (active) with 786-0 renal; -69.5% (active) and -74.4% (active) in the experiment on COLO 205 colon.
